# Sampled rows, rich in hits. Any-hit rate of the full collection: about 32%.
# CYP2C19 inhib = human CYP2C19 inhibition; CYP2C19 Supersomes, luciferin-H EGE luminescence, 30 min; inhibition, % at 5 µM; hit rate 21% among 96,000;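 active = CYP2C19 inhibition above a set limit at 5 µM in the primary screen, cut at about 50% in these data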;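 also: plate controls were negative control wells for no effect and 2.5 mM tranylcypromine positive control for full effect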
# Target sequence (P33261 whole entry, looked up): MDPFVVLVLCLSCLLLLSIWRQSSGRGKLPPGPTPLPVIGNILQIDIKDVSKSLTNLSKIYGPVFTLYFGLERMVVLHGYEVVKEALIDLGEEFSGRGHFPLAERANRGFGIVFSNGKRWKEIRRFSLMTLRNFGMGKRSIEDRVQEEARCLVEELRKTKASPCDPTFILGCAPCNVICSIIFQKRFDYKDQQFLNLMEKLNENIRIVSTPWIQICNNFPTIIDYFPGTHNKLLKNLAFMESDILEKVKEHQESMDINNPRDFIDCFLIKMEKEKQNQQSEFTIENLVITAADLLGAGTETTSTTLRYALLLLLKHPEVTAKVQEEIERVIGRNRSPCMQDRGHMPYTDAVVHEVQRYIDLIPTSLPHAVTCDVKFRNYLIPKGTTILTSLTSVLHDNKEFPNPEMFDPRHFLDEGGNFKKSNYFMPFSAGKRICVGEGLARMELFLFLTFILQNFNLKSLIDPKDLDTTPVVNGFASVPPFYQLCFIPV
# PostGolgi yeast = growth inhibition of a yeast mutant, post-Golgi transport screen; inhibition, % at 10 µM; post-Golgi transport phenotypic cell assay; hit rate 0.9% among 98,000;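 also: yeast cells grown in 1536-well plates; yeast grown about 18 h at 30C before absorbance read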
# CYP2C9 act = increases human cytochrome P450 2C9 activity; recombinant CYP2C9, luciferin-H conversion, luminescence; stronger effect = higher value; factor 1 = untreated enzyme, 0 = blocked; activation factor at 5 µM; hit rate 1.4% among 96,000; AID 1024;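 active = activation factor of 2 or more for CYP2C9 at a 5 µM dose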;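 also: 0 = sulfaphenazole-blocked wells and 1 = vehicle-only wells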
# PostGolgi ctrl = growth of the yeast control strain, post-Golgi counter-screen | efflux-deficient yeast background strain, growth absorbance A615, 16 h | inhibition, % at 10 µM | hit rate 5% among 98,000 | AID 738
# CYP2C19 activ = activators of human cytochrome P450 2C19. activation factor at 5 µM. 96,000 tested, under 10 active. recombinant CYP2C19, luciferin-H EGE luminescence; stronger effect = higher value; 0 = fully inhibited enzyme, 1 = untreated enzyme. AID 1025. P33261;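 active = activation factor of at least 2 at 5 µM in the primary screen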;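 also: 0 = wells with 2.5 mM tranylcypromine and 1 = vehicle-only wells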
# CYP2C9 inh = inhibitors of human CYP2C9. P11712. CYP2C9 Supersomes, luciferin-H conversion, luminescence. inhibition, % at 5 µM. hit rate 20% among 96,000;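 active = blocking of liver enzyme CYP2C9 beyond about 50% at 5 µM, limit read from the data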
# The depositor's hits bear a star; nt = not tested or not shown. Rule as the data show it, unless noted: active = inhibition above about 30%; inactive = the rest.
SMILES,CYP2C19 inhib,PostGolgi yeast,CYP2C9 act,PostGolgi ctrl,CYP2C19 activ,CYP2C9 inh
CCOC(=O)C1=C(c2ccccc2)N(C)C(=O)NC1c1ccc(OC(F)F)c(OC)c1 (stereo not given),68.9*,-0.7,0.2,8.3,0.3,83.3*
COc1ccc(NC(=S)NCC2CCCO2)c(OC)c1 (stereo not given),55.6*,-3.4,1.1,5.2,0.4,-7.0
Cc1ccccc1N1C(=O)CC(N(O)c2ccccc2)C1=O (stereo not given),74.4*,-1.9,1.2,12.6,0.3,-19.7
O=C(Cn1cnc2ccccc2c1=O)Nc1nnc(SCc2ccccc2)s1,-2.4,-5.7,0.9,1.4,1,9.1
O=C(CSc1nc2ccccc2n1CC(=O)N1CCCC1)N1CCN(C(=O)c2ccco2)CC1,nt,6.9,nt,7.9,nt,nt
COc1ccc(NC(=O)C(NS(=O)(=O)c2ccc3c(c2)CCCN3C(C)=O)C(C)C)c(OC)c1 (stereo not given),12.5,9.4,0.4,-7.3,0.9,64.5*
CCOC(=O)N1CCC(NC(=O)CCS(=O)(=O)c2ccc3c(c2)CCN3C(C)=O)CC1,-0.6,-4.3,0.9,9.2,1,10.4
O=C(CCN1Cc2ccccc2C1)c1ccc2c(c1)OCCO2,47.8,-7.4,0.5,7.3,0.5,51.5*
COc1ccc(N2C(=O)NC(NC(=O)c3ccncc3)(C(F)(F)F)C2=O)cc1 (stereo not given),35.3,4.2,0.4,6.5,0.6,55.1*
O=S(=O)(c1ccc(-c2csc(-c3cccnc3)n2)cc1)N1CCCC1,13.8,12.9,0.7,19.1,0.9,28.5
Cc1cccc(C(=O)NC(=S)N2CCN(C)CC2)c1,1.3,2.5,0.9,-3.2,1,5.1
O=C1OC(Nc2ccc(Br)cc2F)c2ccccc21 (stereo not given),-5.6,nt,1.1,nt,1.1,-7.7
CC1CN(S(=O)(=O)c2ccc(Cl)c(S(=O)(=O)N3CC(C)OC(C)C3)c2)CC(C)O1 (stereo not given),8.1,16.4,0.9,-1.0,0.9,7.9
CCc1ccc(/C=C/C(=O)c2cc(Br)ccc(=O)c2O)cc1,26.7,2.2,0.6,3.5,0.7,40.0
CCOc1cc(NC(=S)NCc2ccco2)c(OCC)cc1NC(C)=O,37.2,11.3,1,-1.3,0.6,1.9
COc1cc(OC)cc(-c2nc(N)n[nH]2)c1,51.6*,-6.2,0.9,7.9,0.5,13.3
CN(c1ccc(F)cc1)S(=O)(=O)c1ccc2[nH]cc(C(=O)O)c(=O)c2c1,-0.9,3.8,0.8,-0.3,1,22.1
COC(=O)c1c(NC(=S)Nc2ccccc2Cl)sc(C)c1C,25.3,-3.4,0.7,-0.8,0.7,25.9
COc1cc2c(C(=O)N3CCN(c4cccc(Cl)c4)CC3)cn(CC(C)C)c(=O)c2cc1OC,25.4,17.0,0.4,10.4,0.7,57.9*
CCOC(=O)c1sc(NC(=O)CSc2nnnn2-c2ccc(C)c(C)c2)nc1C,20.4,-14.3,0.6,4.8,0.8,38.9
Cc1cccc2cc(C(c3nnnn3Cc3ccccc3)N3CCN(c4ccccc4)CC3)c(=O)[nH]c12 (stereo not given),34.1,-10.8,0.5,2.3,0.7,50.4*
COc1ccc(S(=O)(=O)N2CCc3ccccc32)cc1C(=O)OCc1c(C)noc1C,94.6*,-6.3,0,2.5,0.1,98.9*
COc1ccccc1CNS(=O)(=O)c1c(C)[nH]c(=O)[nH]c1=O,15.1,-10.5,1.1,-1.5,0.8,-11.9
COc1ccc(-c2nc(C)ncc2N=Nc2ccccc2)cc1,12.8,0.8,0.4,12.9,0.9,61.4*
CC(C)Sc1nnc(-c2c[nH]c3ccccc23)n1C,68.3*,-0.9,0.8,2.9,0.3,19.1
SMILES,CYP2C19 inhib,PostGolgi yeast,CYP2C9 act,PostGolgi ctrl,CYP2C19 activ,CYP2C9 inh
O=C(CCC1CCCC1)N1CCN(C2CCCC2)CC1,73.4*,10.8,0.9,-4.8,0.3,11.3
COc1ccc(-c2nc(C#N)c(N3CC(C)OC(C)C3)o2)cc1OC (stereo not given),nt,7.2,nt,12.9,nt,nt
CCOc1cc(C2Nc3ccccc3C(=O)N2c2ccccc2OC)ccc1O (stereo not given),20.9,-1.6,0.5,1.2,0.8,52.3*
O=C(O)c1ccc(Sc2nnc(-c3cccc(Br)c3)o2)c([N+](=O)[O-])c1,-33.0,-2.7,0.3,1.8,1.3,66.4*
O=C(COc1nncc2ccccc12)NCCC1=CCCCC1,35.6,5.4,1,9.3,0.6,-4.2
CN(C)CCCN1C(=O)C(O)=C(C(=O)c2cc3ccccc3o2)C1c1ccccc1 (stereo not given),-5.1,-3.8,0.9,0.1,1.1,10.9
CCCOC(=O)C1=C(C)NC2=C(C(=O)CCC2)C1c1cccs1 (stereo not given),78.2*,-1.7,0.3,4.0,0.2,71.4*
COc1cc(C2Nc3ccccc3C(=O)N2c2ccccc2OC)ccc1O (stereo not given),40.8,2.8,0.2,18.2,0.6,78.8*

# Screens deposited in PubChem BioAssay by several laboratories.
